Laboratory results published in PubChem BioAssay (NCI).
Compounds without any hit were thinned out: in the full panel of roughly 79,000, 15% have a hit. Rule as the data show it: active = growth inhibition above about 70%; inactive = the rest.

Legend:
[1] = NCI Yeast Anticancer Drug Screen. Data for the rad50 strain (AID 155);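 also: 0% = growth of vehicle-only cultures of the same strain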; conditions: S. cerevisiae rad50 strain growth inhibition; at 50.0 µM; hits give high values
Summary of the method: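 Inhibition values express reduced yeast growth in compound-treated cultures relative to vehicle-treated controls.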

[2] = NCI Yeast Anticancer Drug Screen. Data for the mec2-1 strain (AID 157); conditions: S. cerevisiae mec2-1 strain, at 50.0 µM, hits give high values
Summary of the method: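 Strain: mec2-1 (DNA repair/cell cycle alteration). Compound exposure, then growth measured; inhibition expressed relative to vehicle.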

[3] = NCI Yeast Anticancer Drug Screen. Data for the sgs1 mgt1 strain (AID 161);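 also: 0% = growth of cultures given vehicle only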; conditions: S. cerevisiae sgs1 mgt1 strain, at 50.0 µM, hits give high values
Summary of the method: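 Mutant yeast exposed to compound; growth scored against vehicle-only wells.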

[4] = NCI Yeast Anticancer Drug Screen. Data for the cln2 rad14 strain (AID 165);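 also: 0% = growth equal to vehicle treated cultures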; conditions: S. cerevisiae cln2 rad14 strain, at 50.0 µM, hits give high values
Summary of the method: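 Compounds are applied to the cln2 rad14 yeast strain, and growth is then compared with that of vehicle-treated cultures to give inhibition.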

[5] = NCI Yeast Anticancer Drug Screen. Data for the bub3 strain (AID 167); conditions: S. cerevisiae bub3 mutant strain, at 50.0 µM, hits give high values
Summary of the method: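 Steps: expose the mutant yeast strain to compound; grow alongside vehicle-treated cultures; measure growth; express inhibition against the vehicle cultures.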

[6] = NCI Yeast Anticancer Drug Screen. Data for the mlh1 rad18 strain (AID 175); conditions: S. cerevisiae mlh1 rad18 strain growth inhibition; at 50.0 µM; hits give high values
Summary of the method: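 Read-out is yeast growth inhibition, calculated against vehicle-only controls. The compound was applied to a strain engineered with DNA damage repair alterations.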

Measured: growth inhibition

CS1(C)=NC(=O)c2cc([N+](=O)[O-])ccc2N=1
inactive: [1] 12.2% | [2] 19.4% | [3] 10.4% | [4] -25.2% | [5] 11.8% | [6] 12.8%

O=C1NC(=O)c2c1c1cnn(-c3ccccc3)c1n1cccc21
inactive: [1] 15.1% | [2] 4.35% | [3] 25.2% | [4] -67% | [5] 1.2% | [6] 17.7%

CCC(=O)CCc1ccc(OC)cc1
inactive: [1] 4.55% | [2] -6.75% | [3] -3.85% | [4] -20.6% | [5] -12.2% | [6] -13.8%

CSC(SC)=C1CCCC(=C(SC)SC)C1=O
inactive: [1] -6.95% | [2] -9.3% | [3] -9.55% | [4] 6.95% | [5] -0.45% | [6] -8.9%

N#Cc1c2ccccc2c(C#N)c2ccccc12
inactive: [1] -4.5% | [2] -8.15% | [3] 1.9% | [4] -25.7% | [5] 1.3% | [6] -12.3%

COC(=O)C1CCCN1C(=O)c1ccccc1 (stereo unspecified)
inactive: [1] 3.6% | [2] -0.4% | [3] -16.2% | [4] -36.8% | [5] -5% | [6] 11.6%

COc1ccc(OC)c2c(Cl)ccnc12
inactive: [1] 17.1% | [2] 15.1% | [3] 15.6% | [4] 20.8% | [5] 11.1% | [6] 24.5%

COc1ccc(CN2COc3c(ccc4ccccc34)C2)cc1
inactive: [1] 36.1% | [2] 22.9% | [3] 31.1% | [4] 17.4% | [5] 12.6% | [6] 30.9%

CN(c1cn(C2CC[C@@H](CO)O2)c(=O)[nH]c1=O)C1CCCCC1 (stereo partly specified)
inactive: [1] -35.8% | [2] -13.4% | [3] -58.4% | [4] -6% | [5] 5.35% | [6] -41.5%

CC(C)(C)/[N+]([O-])=C/C1(C2(/C=[N+](\[O-])C(C)(C)C)Cc3ccccc3C2=O)Cc2ccccc2C1=O (stereo unspecified)
inactive: [1] 29.8% | [2] 3.75% | [3] 3.05% | [4] 15.6% | [5] 7.15% | [6] 31.9%

CC(=O)N(c1ccccn1)c1ccccn1
inactive: [1] -15.3% | [2] -10.2% | [3] -19.9% | [4] -54.5% | [5] 0.5% | [6] -31.2%

O=C(CO)CC(=O)C(=O)Nc1nc([N+](=O)[O-])cs1
inactive: [1] -18.1% | [2] -31.8% | [3] 21% | [4] 7.9% | [5] -16.1% | [6] -21.5%

O=C(OCc1ccccc1)c1ccccc1O
inactive: [1] 39.1% | [2] 16.1% | [3] 46.1% | [4] -16.1% | [5] 22.8% | [6] 57.5%

Cc1ccc(S(=O)(=O)CO)cc1
inactive: [1] 0.5% | [2] -3.2% | [3] 14.3% | [4] -51.5% | [5] -27.9% | [6] 11%

O=C1CSC(=NCCN=C2NC(=O)CS2)N1
inactive: [1] 10.5% | [2] 18.3% | [3] 9.25% | [4] 1.6% | [5] 15.1% | [6] 28.2%

c1ccc(C2SCSCS2)cc1
inactive: [1] 12.1% | [2] -5.45% | [3] -15.8% | [4] -8.4% | [5] 1.1% | [6] 6.95%

Cc1cc(Br)cc(C)c1NC(=O)C(=O)Nn1c(=S)[nH]c2ccccc2c1=O
inactive: [1] -8.55% | [2] -16.1% | [3] -6.15% | [4] 12.8% | [5] -8.2% | [6] 1.3%

CC(O)C(=O)NN (stereo unspecified)
inactive: [1] 0.75% | [2] -17.7% | [3] -4.95% | [4] -13.6% | [5] -4.65% | [6] 9.4%

O=C(Nc1ccccc1[N+](=O)[O-])C(=O)C(C(=O)c1ccccc1-c1ccccc1)C1OC(=O)c2ccccc21 (stereo unspecified)
inactive: [1] 10.9% | [2] 0.6% | [3] 6.05% | [4] -51.4% | [5] 2.3% | [6] 9.55%

O=c1c2cc([N+](=O)[O-])ccc2sc2ccsc12
inactive: [1] 1.6% | [2] 2.55% | [3] -4.95% | [4] -2.85% | [5] -10.6% | [6] 11.9%

Nc1cnccc1NCC(O)c1ccccc1 (stereo unspecified)
inactive: [1] 9.95% | [2] -5.9% | [3] -6.65% | [4] -15.6% | [5] -1.5% | [6] -8.6%

CCCCC1=C(C)C/C(=N/Nc2ccc([N+](=O)[O-])cc2[N+](=O)[O-])C(C)C1CCCC (stereo unspecified)
inactive: [1] 3.7% | [2] 2.8% | [3] -13.6% | [4] 8.15% | [5] 3.3% | [6] 21.9%

CCOC(=O)CN
inactive: [1] -0.25% | [2] 7.7% | [3] 2.15% | [4] -0.4% | [5] -2% | [6] 14.1%

CC(=O)Nc1ccc(Cc2ccc(Cl)cc2)cc1
inactive: [1] 5.6% | [2] 0.7% | [3] 5.7% | [4] 10.8% | [5] -9.8% | [6] -2.6%

O=c1cn[nH]c(=O)[nH]1
inactive: [1] 35.4% | [2] 0.7% | [3] 32.5% | [4] 10.8% | [5] 4.9% | [6] 11.5%

NC(=S)N/N=C1/CCCC/C1=N/O
inactive: [1] 46.1% | [2] 33.1% | [3] 36.2% | [4] -0.15% | [5] 25.2% | [6] -6.35%

CC(=N\N)/C(C)=N/N=C(C)/C(C)=N/N=C(C)/C(C)=N/N=C(C)/C(C)=N/N
inactive: [1] 11.7% | [2] -7.8% | [3] 4.9% | [4] 13.7% | [5] -8.35% | [6] -14.4%

O=C1OC(c2cccc([N+](=O)[O-])c2)=N/C1=C\c1ccccc1
inactive: [1] 17.2% | [2] 12.1% | [3] 14.6% | [4] 18.4% | [5] 15.3% | [6] 24.6%

c1ccc2c(c1)CC1c3ccccc3CC21 (stereo unspecified)
inactive: [1] -1.2% | [2] -7% | [3] -1.95% | [4] -28.4% | [5] 0.75% | [6] -2.35%

CCOC(C#CC(C)=O)OCC
inactive: [1] 31.1% | [2] 31.3% | [3] 22.9% | [4] 6.65% | [5] 46% | [6] 47.9%

CN(C(=O)Cl)c1ccccc1
inactive: [1] 9.1% | [2] -9.35% | [3] 7.8% | [4] 8.6% | [5] 16.8% | [6] 16.8%

CC1(C)C2CC(c3ccccc3)C1/C(=C/O)C2=O (stereo unspecified)
inactive: [1] -16.9% | [2] -3.2% | [3] 2.8% | [4] 36.8% | [5] -3.85% | [6] -2.9%

CC(C)=CCC/C(C)=N\Nc1ccc([N+](=O)[O-])cc1[N+](=O)[O-]
inactive: [1] -39.4% | [2] -6.7% | [3] 4.75% | [4] -15.6% | [5] 2.15% | [6] 5.4%

COC(Cc1cc(C(O)(c2ccc(C(C)(C)C)cc2)c2cc(CC(OC)(c3cc(C(OC)(c4ccc(C(C)(C)C)cc4)c4ccc(C(C)(C)C)cc4)c(C)cc3C)c3cc(C(OC)(c4ccc(C(C)(C)C)cc4)c4ccc(C(C)(C)C)cc4)c(C)cc3C)c(C)cc2C)c(C)cc1C)(c1cc(C(OC)(c2ccc(C(C)(C)C)cc2)c2ccc(C(C)(C)C)cc2)c(C)cc1C)c1cc(C(OC)(c2ccc(C(C)(C)C)cc2)c2ccc(C(C)(C)C)cc2)c(C)cc1C
inactive: [1] -2.75% | [2] -1.25% | [3] 9.05% | [4] -30.6% | [5] 5.55% | [6] 23.6%

N=c1c(-c2ccccc2)cc2ccccc2n1O
inactive: [1] 7.6% | [2] 10.3% | [3] -6.95% | [4] -0.1% | [5] -5.35% | [6] -5.25%

CN=C(C#N)c1ccccc1
inactive: [1] -10.6% | [2] -17.1% | [3] -2.6% | [4] -28.9% | [5] 8.7% | [6] -15.8%

Cc1nc(-c2ccccc2)oc1-c1ccccc1
inactive: [1] 8.6% | [2] -1.5% | [3] -1.7% | [4] 6.95% | [5] 0.05% | [6] -4.35%

CN(C)c1nc(N)c2ccc(Cl)cc2n1
inactive: [1] -8% | [2] 10.6% | [3] -7.15% | [4] 0.85% | [5] -8.05% | [6] 8.7%

NC(=O)c1csc(CCCCCCc2nc(C(N)=O)cs2)n1
inactive: [1] -13.8% | [2] -15.5% | [3] -5% | [4] 8.75% | [5] -21.2% | [6] -21.1%

Nc1ccc(C(=O)O)c(N)c1
inactive: [1] -4.35% | [2] 1.45% | [3] -14.1% | [4] -40.3% | [5] -22.5% | [6] -1.1%

CCOC(=O)Cc1csc(NC(NC(=O)OCC)(C(=O)OCC)C(F)(F)F)n1 (stereo unspecified)
inactive: [1] 2.4% | [2] -0.3% | [3] -17.9% | [4] -4.2% | [5] -12.3% | [6] -6.25%
